We go through 40 compounds from PubChem BioAssay (NCI).

Compounds without any hit were thinned out: in the full panel of roughly 83,000, 20% have a hit.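 Step 1: grow cells in 96-well plates. Step 2: add test compound at a single concentration. Step 3: incubate 48 h. Step 4: record percent growth.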 Values without a mark were called inactive. Active and inactive are the calls of the source.

This assay deals with SR leukemia. Description: NCI-60 one-dose screen, 48 h (100 = growth as untreated, 0 = no growth, -100 = all killed). The following applies: 10 µM unless noted. As to the method: Growth inhibition of the SR human tumor cell line is measured as a screen for anti-cancer activity. Cells are grown in 96 well plates and exposed to the test compound for 48 hours. Compounds are tested at a single concentration, which is 10^-5 M for most compounds. The reported endpoint is percent growth (GI% or GIPRCNT), where numbers from 0 - 100% represent growth inhibition, and numbers from -100% - 0 represent cell death. For example, a value of 40 represents 60% growth inhibition. A value of 0 means no net growth occurred over the course of the experiment. A value of -40 indicates 40% of cells at the beginning of the experiment died by the end of the experiment. A value of -100 means all cells are dead at the end of the experiment.
NCI-60 Human Tumor Cell Lines Screen was performed using the standard one-dose NCI protocol, which is described in more detail at https://dtp.cancer.gov/discovery_development/nci-60/default.htm.
Compounds with GIPRCNT values below 10 were considered active. Activity score was based on GIPRCNT using the following formula: […]
Score is 0 for GIPRCNT values of 100 or above, 50 for GIPRCNT values of 0, and 100 for GIPRCNT values of -100.
With `O=S(=O)(NCCNc1nccc(-c2c(-c3cccc(F)c3)nc3occn23)n1)c1ccc(Br)cc1`, the growth is 65.6%. The same measure for `O=[N+]([O-])c1ccc(S(=O)(=O)N2CCN(C3=NS(=O)(=O)c4ccccc4N3c3ccccc3)CC2)cc1`: 40.5%. For `C=C1C(=O)O[C@H]2[C@H]1CC/C(COC(=O)CSCCSCC(=O)OC/C1=C/CC[C@@]3(C)O[C@H]3[C@H]3OC(=O)C(=C)[C@@H]3CC1)=C\CC[C@@]1(C)O[C@@H]21` the value was -22.6% (active); for `O=C1c2c(c3c4ccccc4[nH]c3c3ccc4ccccc4c23)C(=O)N1CCN1CCCCC1`, 2.17% (active); for `CC/C(=C(/c1ccc(Cl)cc1)c1ccc(OCCN2CCCC2)cc1)c1ccc(OC)cc1`, -16.1% (active). For `Nc1c(C(=O)Nc2ccccc2Cl)sc2nc3c(cc12)C(O)CCC3` (stereo not given) the value was 13.4%. `O=C(CN1C(=O)CCC1=O)Nc1ncc(Cc2ccc(F)cc2)s1`: the growth was 99.9%. For `C=C(CNCCc1ccc(O)cc1)[C@@H]1CC[C@]2(CO)CC[C@]3(C)[C@H](CC[C@@H]4[C@@]5(C)CCC(NCCO)C(C)(C)[C@@H]5CC[C@]43C)[C@@H]12` (stereo not given in full) the value was -42.3% (active); for `COc1ccc(/C=C2\COc3ccc(O)cc3C2=O)c(OC)c1OC`, 16.5%. The same measure for `C=C(C)[C@@H]1CC[C@]2(C(=O)OC)CC[C@]3(C)[C@H](CC[C@@H]4[C@@]5(C)C/C(=C/NC(N)=S)C(=O)C(C)(C)[C@@H]5CC[C@]43C)[C@@H]12`: 81.6%; for `O=C1Nc2ccccc2/C1=C\c1nc(-c2ccccc2)n2ccccc12`: 101%; for `Cn1ccc2c3c(ccc21)CC3=O`: 108%. For `CCOC(=O)c1[nH]c(=O)c2c(C)nc(-c3ccccc3)cc2c1O` the value was 97%; for `COc1cc(CNC(=O)CCCC/C=C/C(C)C)ccc1OCc1nnc(Nc2ccc([N+](=O)[O-])cc2)o1`, 64.2%; for `COc1ccc2[nH]cc(C(c3cc(F)cc(F)c3)c3c[nH]c4ccc(OC)cc34)c2c1`, 46.8%.

Consider `O=Cc1ccc([N+](=O)[O-])s1`, for which the growth is 63.2%. For `O=C1NCCC12CCN(c1c(Cl)cncc1-c1ccc(O)cc1)CC2` the value was 94.3%; for `O=C1Nc2ccccc2/C1=C\c1nc(-c2ccccc2F)n2ccccc12`, 49.6%. The same measure for `O=C(NNc1nccc(Nc2ccc(S(=O)(=O)Nc3ccncc3)cc2)n1)c1ccccc1`: 87.6%; for `Cc1ccc2c(n1)C(=O)c1[nH]c3ccccc3c1C2=O`: 39.8%.

For `Brc1ccc2[nH]cc(-c3nonc3-c3c[nH]c4ccccc34)c2c1`, the growth is 28.1%. With `COc1cc(-c2cc(-c3cccs3)c(C#N)c(N3CCOCC3)n2)cc(OC)c1OC`, the growth is -1.19% (active). Turning to `Cc1ccc(-c2nc3nc(-c4ccc(F)cc4)nc(N4CCNCC4)c3o2)cc1`, the growth was -29.5% (active). The same measure for `CN1C(=O)/C(=C/c2cn(-c3ccccc3)nc2-c2ccccc2)SC1=S`: 109%; for `CN(C)c1ccc(/C=C/C(=O)c2ccc(-n3cc(CN4CCN(c5cc6c(cc5F)c(=O)c(C(=O)O)cn6C5CC5)CC4)nn3)cc2)cc1`: 7.11% (active). For `Oc1c(Cl)cc(Cl)c2ccc(Cn3cc(-c4cc(C(F)(F)F)cc(C(F)(F)F)c4)nn3)nc12`, the growth is -14% (active). For `CCc1ccc(Oc2cn[nH]c2-c2ccc(OCCc3ccc(F)cc3)cc2O)cc1` the value was 101%. On to `C=C(C)[C@@H]1CC[C@]2(C(=O)NCCNCCN)CC[C@]3(C)[C@H](CC[C@@H]4[C@@]5(C)C/C(=C/c6ccncc6)C(=O)C(C)(C)[C@@H]5CC[C@]43C)[C@@H]12`, for which the growth was 95.4%. Turning to `CCCCCOc1ccc(C(=O)/C(Br)=C/C(=O)O)cc1`, the growth is 91.9%. As for `C[C@@H]1CCC[C@H]1CC(N)C(=O)O` (stereo not given in full), the growth was 108%. For `O=C1C(Cl)=C(Nc2ccc(O)cc2)C(=O)N1Cc1ccc(Cl)cc1` the value was 5.96% (active); for `O=C1/C(=C/c2ccc(F)cc2)COc2ccc(O)c(O)c21`, 18.9%; for `CCOC(=O)c1c(C)c2c(n1C)CSc1cc(C(=O)c3ccccc3)c(=O)[nH]c1-2`, 88.3% [100 µM]. For `CS(=O)(=O)c1cccc(-c2c(-c3cccc(OS(N)(=O)=O)c3)nc3sccn23)c1`, the growth was 85.1%. The same measure for `CC1=C(Nc2ccc(N3CCN(C)CC3)cc2)C(=O)c2cncnc2C1=O`: 26.2%; for `COc1ccc(/C=C2\COc3ccc(O)c(O)c3C2=O)cc1`: 21.6%.

`Cc1cc2c(O)c(-c3cc(Cl)ccc3Cl)c3sc(=O)oc3c2cc1C`: the growth was 54.3%. The same measure for `C=C(C)[C@@H]1CC[C@]2(C)[C@H](CC=C3[C@@H]4[C@H](C)[C@@H](C)CC[C@]4(CO)CC[C@]32C)[C@@]1(C)CCCN`: -35.4% (active); for `C[C@H](NC(=O)[C@@H](C)N)[C@H](Oc1ccc2c(cnn2-c2ccc(F)cc2)c1)c1ccc2c(c1)OCCO2`: -41.9% (active).

Regarding `CSc1nnc(-c2cnn3c2NC(c2ccccc2)C3)n1-c1ccc(C(F)(F)F)cc1` (stereo not given), the growth was 17.2%.
